30 molecules from the supplement of paper PMC8866396 can be followed below.

Molecules are shown by their SMILES. ± gives the standard deviation of the averaged measurements.

One assay concerns IL-6-GFP PC-9GR. Nature of the assay: cell viability (CCK-8 OD) relative to DMSO control (fraction of control); higher = more viable cells. To be noted: compound concentration: 10 uM; treatment time: 48 h. The gist of the method:
(§1)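 A purchased 510-compound library was screened at a final 10 μM for 48 h against PC-9 and PC-9GR lung cancer cells overexpressing IL-6-GFP via a lentiviral construct, seeded at 3000 cells/well in 96-well plates. GFP imaging was done on a parallel plate set. For viability, CCK-8 absorbance was recorded and each well's optical density was divided by that of the vehicle control well. There were two independent replicates.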

The test system of the next assay is IL-6-GFP PC-9. The description is as above. To be noted: compound concentration: 10 uM; treatment time: 48 h. The gist of the method: as §1

In the case of `Nc1ccc(S(=O)(=O)Nc2ccnn2-c2ccccc2)cc1` [Sulfaphenazole], the figures for the cell viability in the assay with IL-6-GFP PC-9GR and in the assay on IL-6-GFP PC-9 were 1.15 ± 0.36 and 1.29 ± 0.11, respectively.

For the molecule `CCC(C)(Oc1ccc(C2(c3ccc(OC(C)(CC)C(=O)O)cc3)CCCCC2)cc1)C(=O)O` (stereo not given) [Clinofibrate], the cell viability amounted to 1.17 ± 0.14 in the assay with IL-6-GFP PC-9GR and 1.23 ± 0.42 in the assay on IL-6-GFP PC-9.

As to `CNC1CCC(c2ccc(Cl)c(Cl)c2)c2ccccc21.Cl` (stereo not given) [Sertraline HCl], the cell viability with IL-6-GFP PC-9GR came out at 0.338 ± 0.063; with IL-6-GFP PC-9, 0.664 ± 0.35.

Turning to `CS(=O)(=O)c1ccc(C(=O)Nc2ccc(Cl)c(-c3ccccn3)c2)c(Cl)c1` [Vismodegib (GDC-0449)], the results for the cell viability with IL-6-GFP PC-9GR and with IL-6-GFP PC-9 were 1.05 ± 0.072 and 0.311 ± 0.32, respectively.

Turning to `CC(C)=CCCC(C)(OC1OC(CO)C(O)C(O)C1O)C1CCC2(C)C1C(O)CC1C3(C)CCC(O)C(C)(C)C3C(OC3OC(CO)C(O)C(O)C3O)CC12C` (stereo not given) [Ginsenoside Rg1], the cell viability in the assay with IL-6-GFP PC-9GR was determined as 1.16 ± 0.26; in the assay with IL-6-GFP PC-9, 1.15 ± 0.17.

With `CNC(=O)c1cc(Oc2ccc(NC(=O)Nc3ccc(Cl)c(C(F)(F)F)c3)c(F)c2)ccn1.O` [Regorafenib Monohydrate], the cell viability worked out at 0.659 ± 0.32 in the assay on IL-6-GFP PC-9GR and 0.21 ± 0.28 in the assay on IL-6-GFP PC-9.

For `O=C(Nc1ccc(O)cc1)c1ccccc1O` [Osalmid], the cell viability with IL-6-GFP PC-9GR was determined as 1.3 ± 0.45; with IL-6-GFP PC-9, 1.25 ± 0.1.

`O=C([O-])CC(O)(CC(=O)[O-])C(=O)[O-].O=C([O-])CC(O)(CC(=O)[O-])C(=O)[O-].[BiH6+3].[K+].[K+].[K+]` [Gastrodenol]: the values for the cell viability with IL-6-GFP PC-9GR and with IL-6-GFP PC-9 were 0.722 ± 0.25 and 0.986 ± 0.29, respectively.

For `C1N2CN3CN1CN(C2)C3` [Methenamine], the cell viability in the assay on IL-6-GFP PC-9GR stood at 1.09 ± 0.19; with IL-6-GFP PC-9, 0.9499 ± 0.009.

Take `CCCCC1C(=O)N(c2ccccc2)N(c2ccccc2)C1=O` [Phenylbutazone]: the cell viability in the assay on IL-6-GFP PC-9GR was determined as 1.34 ± 0.094; with IL-6-GFP PC-9, 1.25 ± 0.053.

For the molecule `Cc1cc2ncc(C(=O)NCC(C)(C)NCC(=O)N3CCCC3C#N)cn2n1` (stereo not given) [Anagliptin], the values for the cell viability in the assay with IL-6-GFP PC-9GR and in the assay on IL-6-GFP PC-9 were -0.0161 ± 0.12 and 1.23 ± 0.022, respectively.

`NC(CC(=O)N1CCn2c(nnc2C(F)(F)F)C1)Cc1cc(F)c(F)cc1F` (stereo not given) [Sitagliptin]: the cell viability is 1.62 ± 0.63 with IL-6-GFP PC-9GR and 1.14 ± 0.12 in the assay on IL-6-GFP PC-9.

Take `NCCNc1ccc(NCCN)c2c1C(=O)c1ccncc1C2=O.O=C(O)/C=C\C(=O)O.O=C(O)/C=C\C(=O)O` [Pixantrone Maleate]: the values for the cell viability with IL-6-GFP PC-9GR and in the assay on IL-6-GFP PC-9 were 0.168 ± 0.39 and 0.3518 ± 0.00067, respectively.

As to `CS(=O)(=O)O.N#CC1(c2ccc(NC(=O)c3cccnc3NCc3ccncc3)cc2)CCCC1`, the cell viability in the assay on IL-6-GFP PC-9GR amounted to 1.32 ± 0.072; in the assay with IL-6-GFP PC-9 it was 0.887 ± 0.084.

As to `CC#CCn1c(N2CCCC(N)C2)nc2c1c(=O)n(Cc1nc(C)c3ccccc3n1)c(=O)n2C` (stereo not given) [Linagliptin], the values for the cell viability with IL-6-GFP PC-9GR and with IL-6-GFP PC-9 were 0.849 ± 0.11 and 0.883 ± 0.22, respectively.

In the case of `CC(=O)N1CC(O)CC1C(=O)O` (stereo not given) [Oxaceprol], the cell viability was 1.22 ± 0.15 in the assay with IL-6-GFP PC-9GR and 1.05 ± 0.098 in the assay on IL-6-GFP PC-9.

As for `Cc1nc(Nc2ncc(C(=O)Nc3c(C)cccc3Cl)s2)cc(N2CCN(CCO)CC2)n1.Cl` [Dasatinib hydrochloride], the cell viability was determined as 0.517 ± 0.025 with IL-6-GFP PC-9GR and 0.438 ± 0.063 in the assay with IL-6-GFP PC-9.

For `C=C1C(=O)OC2C1CCC(=C)C1CCC(=C)C12` (stereo not given) [Dehydrocostus Lactone], the cell viability in the assay on IL-6-GFP PC-9GR was 0.75 ± 0.052; in the assay with IL-6-GFP PC-9, 0.808 ± 0.077.

`CC1=C(/C=C/C(C)=C/C=C/C(C)=C/C(=O)O)C(C)(C)CCC1` [Tretinoin]: the figures for the cell viability in the assay with IL-6-GFP PC-9GR and in the assay on IL-6-GFP PC-9 were 1.45 ± 0.45 and 1.03 ± 0.15, respectively.

Take `CC(C)c1c(C(=O)Nc2ccccc2)c(-c2ccccc2)c(-c2ccc(F)cc2)n1CCC(O)CC(O)CC(=O)O` (stereo not given) [atorvastatin]: the values for the cell viability with IL-6-GFP PC-9GR and with IL-6-GFP PC-9 were 0.904 ± 0.21 and 0.866 ± 0.015, respectively.

As to `Cc1ccc(C(C)C)cc1` [p-Cymene], the figures for the cell viability with IL-6-GFP PC-9GR and with IL-6-GFP PC-9 were 0.822 ± 0.24 and 1.249 ± 0.011, respectively.

Regarding `CC(=O)OCC(CCn1cnc2cnc(N)nc21)COC(C)=O` [Famciclovir], the cell viability in the assay on IL-6-GFP PC-9GR stood at 1.32 ± 0.15; in the assay on IL-6-GFP PC-9, 1.26 ± 0.18.

As to `Nc1nc(N)c2nc(-c3ccccc3)c(N)nc2n1` [Triamterene], the cell viability stood at 0.591 ± 0.14 in the assay on IL-6-GFP PC-9GR and 0.842 ± 0.038 with IL-6-GFP PC-9.

For the molecule `CCC1(O)C(=O)OCc2c1cc1n(c2=O)Cc2cc3cc(O)ccc3nc2-1` (stereo not given) [Hydroxy Camptothecine], the cell viability in the assay on IL-6-GFP PC-9GR was found to be 0.38 ± 0.2; in the assay on IL-6-GFP PC-9 it was 0.404 ± 0.042.

With `Cc1coc2c1C(=O)C(=O)c1c-2ccc2c(C)cccc12` [Tanshinone I], the cell viability is 1.32 ± 0.097 with IL-6-GFP PC-9GR and 1.51 ± 0.29 with IL-6-GFP PC-9.

With `COc1ccc(-c2ccc3cc(C(=O)O)ccc3c2)cc1C12CC3CC(CC(C3)C1)C2` [Adapalene], the cell viability in the assay on IL-6-GFP PC-9GR stood at 1.15 ± 0.15; in the assay on IL-6-GFP PC-9 it was 0.765 ± 0.3.

For the molecule `Cc1ccc(-c2ncc(Cl)cc2-c2ccc(S(C)(=O)=O)cc2)cn1` [Etoricoxib], the values for the cell viability with IL-6-GFP PC-9GR and in the assay on IL-6-GFP PC-9 were 0.855 ± 0.092 and 1.21 ± 0.029, respectively.

Consider `O=C(O)C1CSCN1` (stereo not given) [Timonacic], for which the cell viability was determined as 1.19 ± 0.24 in the assay on IL-6-GFP PC-9GR and 1.01 ± 0.15 in the assay on IL-6-GFP PC-9.

Turning to `COC1=C(OC)C(=O)C(CCCCCCCCCCO)=C(C)C1=O` [Idebenone], the cell viability is 1.12 ± 0.088 with IL-6-GFP PC-9GR and 0.816 ± 0.0099 with IL-6-GFP PC-9.

As for `NC1CN(c2c(F)cc3c(=O)c(C(=O)O)cn(C4CC4F)c3c2Cl)CC12CC2.NC1CN(c2c(F)cc3c(=O)c(C(=O)O)cn(C4CC4F)c3c2Cl)CC12CC2.O.O.O` (stereo not given) [Sitafloxacin Hydrate], the cell viability in the assay on IL-6-GFP PC-9GR is 1.11 ± 0.072; in the assay on IL-6-GFP PC-9 it was 1.01 ± 0.042.
